# Active and inactive are the calls of the source.
# Columns and labels:
# [1] = system: XIP peptide (Xip251-270) binding; assay: XIP fragment 251-270 binding compounds – biochemical, small-molecule microarray, fluorescence 635/667 nm, 0.1 µg/mL protein, primary screen (AID 1182); conditions: fluorescent protein binding, 635 nm, higher = more signal, called active from +8 up or from −8 down
# XIP peptide (Xip251-270) = assay: compounds binding XIP fragment 251-270 – biochemical, small-molecule microarray, fluorescence 635/667 nm, 0.5 µg/mL protein, primary screen (AID 1183); conditions: fluorescence 635 nm, higher = more signal
# [2] = blood-stage malaria parasite viability loss – strain 3D7, DAPI fluorescence, 100 nL, primary screen (AID 1184);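 note: parasites grown inside human red blood cells in medium with human serum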; conditions: P. falciparum 3D7 growth, 3 d, higher = more signal
# [3] = biological target: Homeobox protein Hox-A13 (Mus musculus) (UniProt Q62424); assay: disruptors of Hoxa13 oligonucleotide interaction – biochemical, fluorescence polarization, labeled oligonucleotide, primary screen (AID 1185); conditions: Hoxa13:DNA binding, 15 min, higher = more signal, called active from +8 up or from −8 down
# Sequence of Homeobox protein Hox-A13 (Mus musculus) (Q62424 whole entry, looked up): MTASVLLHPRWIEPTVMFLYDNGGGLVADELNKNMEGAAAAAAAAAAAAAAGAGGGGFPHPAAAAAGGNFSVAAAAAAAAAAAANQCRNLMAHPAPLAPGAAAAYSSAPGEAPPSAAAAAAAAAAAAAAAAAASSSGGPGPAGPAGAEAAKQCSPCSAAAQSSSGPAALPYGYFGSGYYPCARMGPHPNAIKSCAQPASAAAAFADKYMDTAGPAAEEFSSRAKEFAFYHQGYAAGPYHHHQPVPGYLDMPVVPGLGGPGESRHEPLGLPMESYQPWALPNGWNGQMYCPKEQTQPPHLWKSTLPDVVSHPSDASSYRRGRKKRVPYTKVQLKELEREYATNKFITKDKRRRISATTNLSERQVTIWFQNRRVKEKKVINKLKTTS
SMILES,composite z-score [1],composite z-score (XIP peptide (Xip251-270)),z-score [2],z-score [3]
C[C@H]1CC[C@H]2C(=O)O[C@H](COc3ccc(C(C)(C)C)cc3)CN2[C@@H]1c1ccc(Br)cc1,1.71 (inactive),0.567,-0.398,1.13 (inactive)
O=C1[C@H]2[C@H]3[C@H](O)[C@H](O)CC(=NOC[C@@H](O)COCc4ccco4)[C@H]3CC[C@H]2C(=O)N1c1ccc(F)cc1F,-0.774 (inactive),0.415,-0.644,0.794 (inactive)
CCOC(=O)[C@H](CC(C)C)NC(=O)CCC1CC(OC(=O)NCc2ccc3c(c2)OCO3)CC2(CCCC(COC(=O)NCC(c3ccccc3)c3ccccc3)O2)O1 (some centres not stated),0.717 (inactive),-0.0305,-0.11,-6.66 (inactive)
Cn1c(=O)n2n(c1=O)[C@H]1[C@H](O)[C@@H]3O[C@@H]3C(=NOCc3ccccc3)[C@H]1CC2,0.899 (inactive),0.382,0.769,-2.35 (inactive)
COCCNC(=O)OCC1CCCC2(CC(OC(=O)NCc3ccc4c(c3)OCO4)CC(CCC(=O)N[C@@H](C)C(=O)OC)O2)O1 (some centres not stated),0.412 (inactive),0.623,-2,-6.4 (inactive)
CCOC(=O)[C@H](CC(C)C)NC(=O)CCC1CC(OC(=O)NCCc2ccc(F)cc2)CC2(CCCC(COC(=O)NCC3CCCCC3)O2)O1 (some centres not stated),-0.0257 (inactive),0.437,-1.9,-7.04 (inactive)
Cc1ccc(S(=O)(=O)NC(CCc2ccccc2)CC(=O)C(C)(C)C)cc1 (configuration not stated),0.275 (inactive),-0.113,-0.268,-3.68 (inactive)
CCN1C(=O)[C@H]2[C@H]3[C@H](O)[C@H](O)CC(=NOCC(C)C)[C@@H]3CC[C@H]2C1=O,0.821 (inactive),0.645,-0.108,-1.62 (inactive)
CO[C@H]1COC(=O)[C@H](C)NC(=O)[C@@H](C)COC(=O)[C@H]2CCCN2C(=O)CC=C[C@H]1C,-0.077 (inactive),-0.143,0.43,0.24 (inactive)
CC(=O)OC[C@H]1O[C@H](CC=NO[C@H](C)c2cn([C@H](CO)Cc3ccccc3)nn2)C=C[C@@H]1OC(C)=O,0.364 (inactive),0.289,0.242,-1.83 (inactive)
CC(C)C[C@H](NC(=O)CCC1CC(OC(=O)NCc2cccc3ccccc23)CC2(CCCC(COC(=O)NCc3ccccc3)O2)O1)C(=O)NCC(c1ccccc1)c1ccccc1 (some centres not stated),-0.284 (inactive),0.673,-1.65,-6.28 (inactive)
Cc1cc2c(nc1C)CCCN2CC(O)CN1CCCc2nc(C)c(C)cc21,0.6 (inactive),-0.134,-0.958,-3.33 (inactive)
C[C@H]1Cc2c(COc3ccccc3)nc3c(c2CO1)CN(CCOc1ccccc1)CC3,-0.279 (inactive),0.692,0.668,-5.49 (inactive)

# From PubChem BioAssay
